# Key:
# Test in all cases: DAPPL (digital affinity profiling via proximity ligation, sequencing); 10 mM Tris-HCl pH 7.5, 50 mM NaCl, 1 mM DTT, 4% glycerol, room temperature, 30 min; GST-TFs on glutathione beads, 16-mer random dsDNA library, 0.1% formaldehyde crosslink after washing; high values mean tight binding
# FLI1 = target: T1, FLI1 (Homo sapiens, UniProt Q01543 1-452); conditions: protein: recombinant; tags: N-terminal GST; dsDNA, one strand shown
# T1 sequence: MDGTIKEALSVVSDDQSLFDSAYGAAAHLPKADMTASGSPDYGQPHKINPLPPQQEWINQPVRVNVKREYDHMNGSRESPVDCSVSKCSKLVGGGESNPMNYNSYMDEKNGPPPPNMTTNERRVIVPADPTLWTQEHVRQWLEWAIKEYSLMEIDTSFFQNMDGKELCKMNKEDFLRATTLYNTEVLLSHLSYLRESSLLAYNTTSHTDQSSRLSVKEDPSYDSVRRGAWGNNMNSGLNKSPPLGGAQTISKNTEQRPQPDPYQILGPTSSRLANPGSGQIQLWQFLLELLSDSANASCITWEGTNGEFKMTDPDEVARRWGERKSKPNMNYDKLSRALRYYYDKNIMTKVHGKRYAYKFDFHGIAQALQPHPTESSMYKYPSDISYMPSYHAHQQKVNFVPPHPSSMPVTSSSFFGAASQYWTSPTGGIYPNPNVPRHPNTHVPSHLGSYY
# In short: (§1)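 Human transcription factors carrying a GST fusion were produced in yeast, bound to glutathione beads, tagged with DNA barcodes and pooled together with a tag-only sample. Each pool was held with 200 nmole of a random double-stranded 16-mer DNA library in Tris/NaCl/DTT/glycerol buffer for 30 min at room temperature, then washed, crosslinked in 0.1% formaldehyde, proximity-ligated with BsaI/T4 ligase (1 h, 37 °C), PCR-amplified and sequenced on an Illumina NextSeq500. Binding signal is the read frequency of each hexamer for a given factor divided by its frequency in the tag-only sample.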
# ELK1 = target: T2, ELK1 (Homo sapiens, UniProt P19419 1-428); conditions: protein: recombinant; tags: N-terminal GST; dsDNA, one strand shown
# T2 sequence: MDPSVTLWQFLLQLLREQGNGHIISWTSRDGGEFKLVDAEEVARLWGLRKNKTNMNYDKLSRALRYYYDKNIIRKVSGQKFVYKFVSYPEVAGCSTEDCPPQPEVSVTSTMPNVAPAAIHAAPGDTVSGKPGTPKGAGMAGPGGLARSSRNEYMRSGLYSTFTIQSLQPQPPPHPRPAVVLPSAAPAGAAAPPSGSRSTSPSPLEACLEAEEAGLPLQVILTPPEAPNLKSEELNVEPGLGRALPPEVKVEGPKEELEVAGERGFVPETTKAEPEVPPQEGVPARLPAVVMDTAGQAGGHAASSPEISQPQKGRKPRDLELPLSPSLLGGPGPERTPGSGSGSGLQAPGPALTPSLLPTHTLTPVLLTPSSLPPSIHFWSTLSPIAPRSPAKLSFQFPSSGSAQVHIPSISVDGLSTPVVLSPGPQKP
# In short: as §1
# GABPA = target: T3, GABPA (Homo sapiens, UniProt Q06546 1-454); conditions: protein: recombinant; tags: N-terminal GST; dsDNA, one strand shown
# T3 sequence: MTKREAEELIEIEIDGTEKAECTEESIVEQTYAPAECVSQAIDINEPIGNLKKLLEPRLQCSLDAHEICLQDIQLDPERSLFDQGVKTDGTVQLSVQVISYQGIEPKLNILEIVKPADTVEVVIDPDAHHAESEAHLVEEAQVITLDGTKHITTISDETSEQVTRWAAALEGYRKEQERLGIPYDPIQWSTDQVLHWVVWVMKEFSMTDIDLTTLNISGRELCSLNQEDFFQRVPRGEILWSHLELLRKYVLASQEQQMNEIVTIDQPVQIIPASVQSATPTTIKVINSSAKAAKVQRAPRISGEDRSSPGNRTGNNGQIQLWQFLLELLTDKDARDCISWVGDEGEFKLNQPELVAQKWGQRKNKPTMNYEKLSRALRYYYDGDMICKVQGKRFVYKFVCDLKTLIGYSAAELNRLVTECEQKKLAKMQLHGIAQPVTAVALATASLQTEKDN
# In short: as §1
# ERG = target: T4, ERG (Homo sapiens, UniProt P11308 1-479); conditions: protein: recombinant; tags: N-terminal GST; dsDNA, one strand shown
# T4 sequence: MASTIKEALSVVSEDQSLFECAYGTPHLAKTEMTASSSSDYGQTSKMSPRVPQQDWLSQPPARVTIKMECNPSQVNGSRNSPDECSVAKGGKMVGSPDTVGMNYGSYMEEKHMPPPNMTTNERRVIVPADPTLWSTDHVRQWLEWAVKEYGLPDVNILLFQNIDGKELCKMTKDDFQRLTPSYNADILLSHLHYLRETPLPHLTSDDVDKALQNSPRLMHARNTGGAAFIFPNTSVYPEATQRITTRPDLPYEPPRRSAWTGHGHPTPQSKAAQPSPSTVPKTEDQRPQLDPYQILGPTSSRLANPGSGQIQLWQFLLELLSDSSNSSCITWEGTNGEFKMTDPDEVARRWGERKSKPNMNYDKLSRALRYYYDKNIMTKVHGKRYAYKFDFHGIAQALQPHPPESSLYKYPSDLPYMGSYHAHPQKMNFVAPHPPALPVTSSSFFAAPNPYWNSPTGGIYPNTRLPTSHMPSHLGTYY
# In short: as §1
# ELF1 = ELF1 (Homo sapiens, UniProt P32519 1-619); conditions: protein: recombinant; tags: N-terminal GST; dsDNA, one strand shown
# Chain of ELF1 (P32519 whole entry): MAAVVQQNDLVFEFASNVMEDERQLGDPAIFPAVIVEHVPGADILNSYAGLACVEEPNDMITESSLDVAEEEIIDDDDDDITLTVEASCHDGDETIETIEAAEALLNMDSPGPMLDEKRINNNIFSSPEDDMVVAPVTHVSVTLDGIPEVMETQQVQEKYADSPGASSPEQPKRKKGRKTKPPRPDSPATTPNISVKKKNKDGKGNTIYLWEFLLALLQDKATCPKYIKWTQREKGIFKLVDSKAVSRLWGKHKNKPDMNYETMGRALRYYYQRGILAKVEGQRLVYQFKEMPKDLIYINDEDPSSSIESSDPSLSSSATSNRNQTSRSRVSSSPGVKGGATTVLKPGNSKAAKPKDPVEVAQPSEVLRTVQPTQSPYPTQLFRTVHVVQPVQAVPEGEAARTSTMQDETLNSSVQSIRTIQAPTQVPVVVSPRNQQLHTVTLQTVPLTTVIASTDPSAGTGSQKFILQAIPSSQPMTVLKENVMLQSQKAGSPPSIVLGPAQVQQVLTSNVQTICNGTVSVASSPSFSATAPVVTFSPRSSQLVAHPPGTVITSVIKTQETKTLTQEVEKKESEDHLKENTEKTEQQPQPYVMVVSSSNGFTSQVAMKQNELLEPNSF
# In short: as §1
# EHF = target: T5, EHF (Homo sapiens, UniProt Q9NZC4 1-300); conditions: protein: recombinant; tags: N-terminal GST; dsDNA, one strand shown
# T5 sequence: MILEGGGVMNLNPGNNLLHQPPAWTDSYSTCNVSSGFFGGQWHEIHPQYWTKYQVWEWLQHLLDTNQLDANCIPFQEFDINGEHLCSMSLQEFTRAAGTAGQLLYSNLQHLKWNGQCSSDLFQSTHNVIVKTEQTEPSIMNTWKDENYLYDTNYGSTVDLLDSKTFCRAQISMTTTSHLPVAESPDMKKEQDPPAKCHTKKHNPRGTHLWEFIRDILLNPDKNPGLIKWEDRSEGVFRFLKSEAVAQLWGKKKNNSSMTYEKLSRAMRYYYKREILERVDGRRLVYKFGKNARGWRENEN
# In short: as §1
# SPIB = SPIB (Homo sapiens, UniProt Q01892 1-262); conditions: protein: recombinant; tags: N-terminal GST; dsDNA, one strand shown
# Chain of SPIB (Q01892 whole entry): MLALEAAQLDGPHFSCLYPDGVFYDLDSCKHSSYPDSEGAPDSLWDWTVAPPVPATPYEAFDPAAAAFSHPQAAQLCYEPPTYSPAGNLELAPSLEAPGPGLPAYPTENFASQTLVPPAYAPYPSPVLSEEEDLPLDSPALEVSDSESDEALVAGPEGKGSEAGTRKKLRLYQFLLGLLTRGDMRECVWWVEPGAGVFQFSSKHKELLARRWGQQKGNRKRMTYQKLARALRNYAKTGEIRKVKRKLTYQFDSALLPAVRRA
# In short: as §1
# ELK3 = target: T6, ELK3 (Homo sapiens, UniProt P41970 1-407); conditions: protein: recombinant; tags: N-terminal GST; dsDNA, one strand shown
# T6 sequence: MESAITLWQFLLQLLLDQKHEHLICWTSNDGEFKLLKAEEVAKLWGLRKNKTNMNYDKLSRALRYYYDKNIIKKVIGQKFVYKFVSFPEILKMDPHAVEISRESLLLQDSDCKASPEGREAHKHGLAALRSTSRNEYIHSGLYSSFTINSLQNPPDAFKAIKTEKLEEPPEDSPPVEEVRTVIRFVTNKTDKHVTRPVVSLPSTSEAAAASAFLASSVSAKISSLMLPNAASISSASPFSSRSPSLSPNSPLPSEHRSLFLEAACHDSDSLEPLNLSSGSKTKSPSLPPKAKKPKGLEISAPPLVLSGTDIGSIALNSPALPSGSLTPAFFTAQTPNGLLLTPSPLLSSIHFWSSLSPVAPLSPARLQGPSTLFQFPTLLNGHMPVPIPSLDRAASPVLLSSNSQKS
# In short: as §1
# ETV5 = ETV5 (Homo sapiens, UniProt P41161 1-510); conditions: protein: recombinant; tags: N-terminal GST; dsDNA, one strand shown
# Chain of ETV5 (P41161 whole entry): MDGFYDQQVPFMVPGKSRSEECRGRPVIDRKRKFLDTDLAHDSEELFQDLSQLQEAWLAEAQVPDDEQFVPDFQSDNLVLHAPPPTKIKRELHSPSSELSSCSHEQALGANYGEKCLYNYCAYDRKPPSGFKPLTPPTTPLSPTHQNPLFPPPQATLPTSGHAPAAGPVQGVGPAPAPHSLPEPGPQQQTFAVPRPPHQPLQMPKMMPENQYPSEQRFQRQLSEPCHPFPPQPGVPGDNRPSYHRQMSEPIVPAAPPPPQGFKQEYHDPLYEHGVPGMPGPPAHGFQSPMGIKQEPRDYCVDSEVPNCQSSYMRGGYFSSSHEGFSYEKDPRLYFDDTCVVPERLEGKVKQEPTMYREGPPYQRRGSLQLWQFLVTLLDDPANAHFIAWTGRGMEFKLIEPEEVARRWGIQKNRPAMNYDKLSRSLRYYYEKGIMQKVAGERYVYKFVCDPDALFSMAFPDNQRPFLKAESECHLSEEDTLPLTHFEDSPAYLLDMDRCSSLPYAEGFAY
# In short: as §1
# HSF1 = HSF1 (Homo sapiens, UniProt Q00613 1-529); conditions: protein: recombinant; tags: N-terminal GST; chain copies: 3; dsDNA, one strand shown
# Chain of HSF1 (Q00613 whole entry): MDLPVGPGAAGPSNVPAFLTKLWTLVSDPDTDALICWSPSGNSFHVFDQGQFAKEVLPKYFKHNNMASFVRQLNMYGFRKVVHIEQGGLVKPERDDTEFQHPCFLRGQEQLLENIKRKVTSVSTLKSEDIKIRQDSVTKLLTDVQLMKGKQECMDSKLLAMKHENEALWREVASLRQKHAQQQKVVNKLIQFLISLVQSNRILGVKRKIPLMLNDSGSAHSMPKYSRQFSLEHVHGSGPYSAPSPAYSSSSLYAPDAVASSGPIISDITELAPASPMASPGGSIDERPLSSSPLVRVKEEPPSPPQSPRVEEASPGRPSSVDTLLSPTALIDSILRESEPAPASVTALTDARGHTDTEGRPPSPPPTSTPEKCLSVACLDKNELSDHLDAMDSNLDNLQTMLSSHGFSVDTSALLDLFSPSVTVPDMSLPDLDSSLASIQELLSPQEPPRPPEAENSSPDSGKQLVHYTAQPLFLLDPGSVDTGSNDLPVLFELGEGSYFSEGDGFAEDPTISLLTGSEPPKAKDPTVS
# In short: as §1
# SPIC = target: T7, SPIC (Homo sapiens, UniProt Q8N5J4 1-248); conditions: protein: recombinant; tags: N-terminal GST; dsDNA, one strand shown
# T7 sequence: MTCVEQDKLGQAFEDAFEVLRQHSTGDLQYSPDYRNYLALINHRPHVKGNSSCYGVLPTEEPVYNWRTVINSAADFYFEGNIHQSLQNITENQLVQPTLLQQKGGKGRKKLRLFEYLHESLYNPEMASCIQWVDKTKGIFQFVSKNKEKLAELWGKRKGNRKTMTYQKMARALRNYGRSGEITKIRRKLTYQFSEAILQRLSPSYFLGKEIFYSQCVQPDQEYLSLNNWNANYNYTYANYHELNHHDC
# In short: as §1
# ELF4 = ELF4 (Homo sapiens, UniProt Q99607 1-663); conditions: protein: recombinant; tags: N-terminal GST; dsDNA, one strand shown
# Chain of ELF4 (Q99607 whole entry): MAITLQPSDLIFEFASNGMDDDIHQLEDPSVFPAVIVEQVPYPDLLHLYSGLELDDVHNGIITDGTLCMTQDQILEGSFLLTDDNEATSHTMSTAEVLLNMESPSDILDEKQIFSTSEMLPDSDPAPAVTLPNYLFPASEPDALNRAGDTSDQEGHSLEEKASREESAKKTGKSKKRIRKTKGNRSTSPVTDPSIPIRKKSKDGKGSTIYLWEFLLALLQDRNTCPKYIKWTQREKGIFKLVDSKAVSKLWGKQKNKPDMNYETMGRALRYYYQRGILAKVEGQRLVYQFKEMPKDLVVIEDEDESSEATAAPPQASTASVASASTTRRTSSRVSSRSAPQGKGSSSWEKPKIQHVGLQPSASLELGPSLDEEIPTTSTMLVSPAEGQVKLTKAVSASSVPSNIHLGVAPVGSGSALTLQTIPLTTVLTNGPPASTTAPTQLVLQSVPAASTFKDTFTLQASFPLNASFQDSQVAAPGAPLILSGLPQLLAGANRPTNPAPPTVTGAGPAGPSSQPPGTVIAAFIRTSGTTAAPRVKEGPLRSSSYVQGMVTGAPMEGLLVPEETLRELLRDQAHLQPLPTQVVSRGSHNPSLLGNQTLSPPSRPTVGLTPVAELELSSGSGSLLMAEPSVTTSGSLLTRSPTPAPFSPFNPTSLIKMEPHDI
# In short: as §1
# ELK4 = target: T8, ELK4 (Homo sapiens, UniProt P28324-2 1-405); conditions: protein: recombinant; tags: N-terminal GST; dsDNA, one strand shown
# T8 sequence: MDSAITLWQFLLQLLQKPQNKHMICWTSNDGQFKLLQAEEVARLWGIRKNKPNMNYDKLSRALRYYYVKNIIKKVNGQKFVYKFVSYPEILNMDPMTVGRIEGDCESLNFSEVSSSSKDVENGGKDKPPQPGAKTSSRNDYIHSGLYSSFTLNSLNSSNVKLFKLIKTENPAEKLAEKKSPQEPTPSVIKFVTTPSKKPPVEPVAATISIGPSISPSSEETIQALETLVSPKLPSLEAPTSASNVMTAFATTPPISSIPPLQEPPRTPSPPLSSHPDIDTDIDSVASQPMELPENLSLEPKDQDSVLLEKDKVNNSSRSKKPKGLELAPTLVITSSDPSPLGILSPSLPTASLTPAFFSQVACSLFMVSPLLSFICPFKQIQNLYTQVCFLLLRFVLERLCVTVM
# In short: as §1
# ETV2 = target: T9, ETV2 (Homo sapiens, UniProt O00321 1-342); conditions: protein: recombinant; tags: N-terminal GST; dsDNA, one strand shown
# T9 sequence: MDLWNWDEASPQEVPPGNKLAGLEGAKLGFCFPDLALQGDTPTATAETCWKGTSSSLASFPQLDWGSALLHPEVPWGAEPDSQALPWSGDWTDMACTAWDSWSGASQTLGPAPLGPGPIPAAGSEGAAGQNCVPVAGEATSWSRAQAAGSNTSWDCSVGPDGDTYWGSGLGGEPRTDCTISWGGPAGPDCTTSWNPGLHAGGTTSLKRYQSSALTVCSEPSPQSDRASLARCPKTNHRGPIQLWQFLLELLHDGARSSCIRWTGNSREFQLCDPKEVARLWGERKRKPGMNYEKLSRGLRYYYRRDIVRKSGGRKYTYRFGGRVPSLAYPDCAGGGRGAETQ
# In short: as §1
# ELF3 = target: T10, ELF3 (Homo sapiens, UniProt P78545 1-371); conditions: protein: recombinant; tags: N-terminal GST; dsDNA, one strand shown
# T10 sequence: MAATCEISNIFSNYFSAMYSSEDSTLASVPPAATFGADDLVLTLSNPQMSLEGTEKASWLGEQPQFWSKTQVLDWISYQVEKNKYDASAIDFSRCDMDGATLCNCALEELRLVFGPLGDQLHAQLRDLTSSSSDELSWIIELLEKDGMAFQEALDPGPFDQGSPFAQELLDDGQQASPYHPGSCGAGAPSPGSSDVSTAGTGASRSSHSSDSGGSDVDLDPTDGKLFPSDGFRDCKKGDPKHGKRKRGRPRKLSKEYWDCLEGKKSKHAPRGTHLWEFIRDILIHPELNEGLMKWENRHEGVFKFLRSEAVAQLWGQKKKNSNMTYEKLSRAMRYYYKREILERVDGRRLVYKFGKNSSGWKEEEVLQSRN
# In short: as §1
# ETV1 = ETV1 (Homo sapiens, UniProt P50549 1-477); conditions: protein: recombinant; tags: N-terminal GST; dsDNA, one strand shown
# Chain of ETV1 (P50549 whole entry): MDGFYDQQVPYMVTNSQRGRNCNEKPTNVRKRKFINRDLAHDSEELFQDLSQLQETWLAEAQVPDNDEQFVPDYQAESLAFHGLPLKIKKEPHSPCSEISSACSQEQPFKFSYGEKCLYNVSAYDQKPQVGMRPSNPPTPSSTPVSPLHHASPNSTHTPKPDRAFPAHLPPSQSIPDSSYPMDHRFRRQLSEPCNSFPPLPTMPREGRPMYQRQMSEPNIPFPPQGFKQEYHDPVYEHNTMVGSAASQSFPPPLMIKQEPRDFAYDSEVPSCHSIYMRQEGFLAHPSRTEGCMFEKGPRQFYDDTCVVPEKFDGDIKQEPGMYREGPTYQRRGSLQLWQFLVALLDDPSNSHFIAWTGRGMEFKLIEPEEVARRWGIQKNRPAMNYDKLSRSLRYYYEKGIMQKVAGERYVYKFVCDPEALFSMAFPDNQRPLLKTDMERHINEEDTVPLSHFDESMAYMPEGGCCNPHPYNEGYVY
# In short: as §1
sequence,measurement,setting,value
TCGACG,binding signal,FLI1,"1.23 fold enrichment (6-mer frequency, TF over GST control)"
same,binding signal,ELK1,"1.14 fold enrichment (6-mer frequency, TF over GST control)"
same,binding signal,GABPA,"1.06 fold enrichment (6-mer frequency, TF over GST control)"
same,binding signal,ERG,"1.04 fold enrichment (6-mer frequency, TF over GST control)"
same,binding signal,ELF1,"1.1 fold enrichment (6-mer frequency, TF over GST control)"
same,binding signal,EHF,"1.21 fold enrichment (6-mer frequency, TF over GST control)"
same,binding signal,SPIB,"1.05 fold enrichment (6-mer frequency, TF over GST control)"
same,binding signal,ELK3,"1.02 fold enrichment (6-mer frequency, TF over GST control)"
same,binding signal,ETV5,"1.17 fold enrichment (6-mer frequency, TF over GST control)"
same,binding signal,HSF1,"1.15 fold enrichment (6-mer frequency, TF over GST control)"
same,binding signal,SPIC,"1.07 fold enrichment (6-mer frequency, TF over GST control)"
same,binding signal,ELF4,"1.08 fold enrichment (6-mer frequency, TF over GST control)"
same,binding signal,ELK4,"1.08 fold enrichment (6-mer frequency, TF over GST control)"
same,binding signal,ETV2,"1.18 fold enrichment (6-mer frequency, TF over GST control)"
same,binding signal,ELF3,"1.06 fold enrichment (6-mer frequency, TF over GST control)"
same,binding signal,ETV1,"1.05 fold enrichment (6-mer frequency, TF over GST control)"
